TEAD-YAP block – TEAD-YAP interaction inhibition | HEK-TIYL cells, TEAD-Gal4/YAP UAS-luciferase luminescence | hit rate 1.4% among 640,000 | inhibition, % at 9.12 µM; in the data active = inhibition above about 32%;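 also: 0% = median of test compound wells and 100% = reference inhibitor wells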
MITF primary – human MITF inhibition, primary screen; O75030; inhibition, % at 2.6 µM; hit rate 0.91% among 650,000; AlphaScreen MITF homodimerization, bead proximity signal; AID 1259374; in the data active = inhibition above about 50%;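 also: 0% = vehicle wells with protein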
Target sequence (O75030 whole entry, looked up): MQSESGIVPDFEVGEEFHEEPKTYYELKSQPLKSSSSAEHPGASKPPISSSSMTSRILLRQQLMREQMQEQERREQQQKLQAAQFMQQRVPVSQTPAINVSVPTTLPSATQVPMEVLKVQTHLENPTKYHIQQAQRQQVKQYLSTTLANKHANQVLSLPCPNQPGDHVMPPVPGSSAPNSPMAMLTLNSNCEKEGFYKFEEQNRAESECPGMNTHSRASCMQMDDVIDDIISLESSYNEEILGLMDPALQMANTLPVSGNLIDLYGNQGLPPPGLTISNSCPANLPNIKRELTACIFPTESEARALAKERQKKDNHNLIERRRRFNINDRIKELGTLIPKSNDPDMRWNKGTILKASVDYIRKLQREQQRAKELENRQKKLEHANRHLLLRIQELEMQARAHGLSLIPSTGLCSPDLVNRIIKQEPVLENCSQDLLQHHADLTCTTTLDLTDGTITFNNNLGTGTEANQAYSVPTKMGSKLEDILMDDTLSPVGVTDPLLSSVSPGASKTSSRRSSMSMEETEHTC
FBW7 act – activators of human E3 ligase FBW7; AlphaScreen FBW7–phospho-cyclin E peptide binding, activator screen; Q969H0; normalized activity (activation), % at 26.1 µM; hit rate 0.13% among 650,000; AID 1259310; in the data active = normalized activity above about 1.9%;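 also: purified mutant Fbw7 with reduced substrate affinity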
GPR151 activ – activators of human GPR151; hit rate 1% among 650,000; Q8TDV0; activation, % at 11.2 µM; PathHunter beta-arrestin GPR151 cells, luminescence; in the data active = activation above about 4.9%;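 also: 0% = median of compound wells and 100% = cells with positive control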
An asterisk follows results filed as active. The list is not random: actives were taken first. Their share in the collection is about 3.4%.

SMILES | TEAD-YAP block | MITF primary | FBW7 act | GPR151 activ
c1cc(-n2cnc(N3CCOCC3)n2)ccc1Nc1ncc2cc(-c3cn[nH]c3)ccc2n1 | -6 | 40 | 1 | -2
CCOC(=O)C1CCCN(C(=O)c2nc(-c3cccnc3)no2)C1 (centres undefined) | 6 | -8 | 0 | -1
O=C1N[C@@H](CO)C(=O)N2C[C@@H](NCc3ccc(Cl)cc3)C[C@@H]12 | -11 | 0 | 0 | -1
CC(=O)c1ccc(NC(=O)c2ccccn2)cc1 | 87* | 16 | 0 | -9
Cn1nccc1Nc1cc(NCCN2CCOCC2)ncn1 | -1 | -4 | 0 | 1
Cc1ccccc1NC(=O)NCCc1nc(-c2cccnc2)n[nH]1 | -9 | -3 | 0 | 0
CCN1C(=O)CC(c2ccc(OC)c(OC)c2)S(=O)(=O)c2ccccc21 (centres undefined) | 6 | 3 | 0 | -1
COc1cc(NC(=O)c2cccc(-n3cc(NC(=O)Nc4ccccc4C)cn3)c2)cc(OC)c1OC | 30 | 12 | 0 | 1
Cc1sc(NC(=O)c2cc(-c3ccc(C(C)(C)C)cc3)nc3ccccc23)c(C(N)=O)c1C | 46* | 20 | 2 | 0
COCCn1cnc2c(c1=O)c1nc3ccccc3nc1n2-c1cccc(Cl)c1 | -15 | 5 | 1 | -1
CC(C)c1ccc(NC(=O)C2C3C=CC4(O3)C2C(=O)N(Cc2ccc3c(c2)OCO3)C4C(=O)NC2CCCCC2)cc1 (centres undefined) | 10 | -3 | 0 | 1
S=C(Nc1ccc(Cl)cc1)N(Cc1ccccc1)Cc1cccs1 | 5 | 8 | 0 | 1
COC(=O)c1cccc(NC(=O)COc2ccccc2Br)c1 | 43* | 3 | 0 | 0
CCN(CC)C(=O)N1c2ccccc2CCc2ccccc21 | 42* | -1 | 0 | 1
Nc1ccc(-c2nc3ccc(C(=O)O)cc3[nH]2)cc1 | 36* | -6 | 0 | -8
CCOc1ccc(NC(=O)c2cccc(O)c2)cc1 | 80* | 7 | 0 | -6
COc1ccccc1CC(=O)Nc1cnc2cnc(-c3ccc(F)c(Cl)c3)cn12 | -5 | 6 | 1.9* | 0
CCCS(=O)(=O)c1ncc(Cl)c(C(=O)Nc2ccc(CC)cc2)n1 | 27 | 5 | 0 | 1
CC[n+]1c(C)n(CCCS(=O)(=O)O)c2cc(C#N)ccc21 | -11 | 18 | 0 | 0
COc1cccc(OCc2nc3cc(-c4cn[nH]c4C)ccc3c(=O)[nH]2)c1 | 56* | 26 | 0 | -1
Cn1c(COc2ccc(Cl)cc2)nnc1SCC(=O)NC(C)(C)C | -2 | -2 | 0 | -1
O=C(O)CSc1nc2ccccc2n1CC(=O)NC1CCCCC1 | -3 | 1 | 1.9* | -1
Nc1nonc1-c1nc2ccccc2n1CC(=O)Nc1ccccc1C(F)(F)F | 34* | 3 | 0 | -1
COCCNc1nc(-c2cc(OC)c(OC)c(OC)c2)nc2ccccc12 | 32* | 21 | 0 | -1
CC1CCCN(C2(O)C(=O)Nc3c(C(F)(F)F)cccc32)C1 (centres undefined) | -12 | -4 | 0 | 1
SMILES | TEAD-YAP block | MITF primary | FBW7 act | GPR151 activ
Cc1ccccc1OCc1nc2ccc(-c3cn[nH]c3C)cc2c(=O)[nH]1 | 48* | 6 | 0 | 0
CCOC(=O)C1=C(C)NC2=C(C(=O)CCC2)C1c1cc2c(cc1[N+](=O)[O-])OCO2 (centres undefined) | 23 | 8 | 0 | -1
COCCCNC(=O)c1cc(C)nc2c1c(C)nn2-c1ccc(C)cc1 | -9 | 3 | 0 | -2
CCC(=O)N1CCN=C1SCc1cccc(Cl)c1 | -3 | -5 | 0 | -1
CC1Cc2ccccc2N1S(=O)(=O)c1ccccc1F (centres undefined) | 0 | 4 | 0 | -2
CC(=O)Oc1ccc2c(=O)c(-c3ccc4c(c3)OCCCO4)coc2c1 | 67* | 4 | 0 | -2
CCOc1ccc(C(NC(C)=O)c2cc(Cl)c3cccnc3c2O)cc1 (centres undefined) | 9 | 3 | -1 | 1
O=C(Nc1cccc2c1C(=O)NC2=O)c1cc[n+]([O-])cc1 | 3 | 5 | 0 | 0
COc1ccc(CCNc2cc(-c3c(C)nn(C)c3C)nc(N)n2)cc1 | 50* | -5 | 0 | 1
CCCC(c1nnnn1CC1CCCO1)N1CCN(c2ccc(F)cc2)CC1 (centres undefined) | -30 | -3 | 0 | -1
CC(=O)c1ccc(N=Nc2ccc(O)c(C=O)c2)cc1 | 90* | -16 | 0 | -4
O=C(Nc1cc(-c2ccccc2Oc2ccc(F)cc2)ccn1)C1CCOC1 (centres undefined) | 26 | 22 | 1 | 3
O=c1[nH]c(CCl)nc2sc(-c3ccccc3)cc12 | 33* | 5 | 0 | -2
COc1cccc(NC(=O)c2cnc(N3CCN(c4ccccn4)CC3)c3ccccc23)c1 | 62* | -4 | 0 | 1
O=CN1CCN(S(=O)(=O)c2ccc3c(c2)Cc2cc(S(=O)(=O)N4CCN(C=O)CC4)ccc2-3)CC1 | -4 | -7 | 0 | -1
Cc1ccc2cc3c(nc2c1)OCC(=O)N(Cc1ccco1)C3 | -21 | 15 | 0 | -1
Cc1cccc(NC(=O)C2(S(=O)(=O)c3ccc(Cl)cc3)CC2)c1 | -9 | -8 | 4.7* | -1
CCn1cnc2cc(NCc3cc(OC)c(OC)c(OC)c3)ccc21 | 58* | 13 | 1 | -1
CCOc1ccc(-n2c(C)cn3c4c(=O)n(Cc5ccccc5)c(=O)n(C)c4nc23)cc1 | -5 | 11 | 0 | -1
COc1ccccc1NC(=O)c1c(NC(=O)CCC(=O)O)sc2c1CCC(C(C)(C)C)C2 (centres undefined) | -4 | -11 | 0 | 1
COc1ccc(Cl)cc1C(=O)NCCNc1cc(N2CCOCC2)nc(C)n1 | 11 | 19 | 1 | -3
COc1ccc(C(=O)Nn2c(SCC(=O)N3CCC(C)CC3)nc3ccccc3c2=O)cc1 | 82* | 7 | 0 | 1
CCc1nc2sc(C(c3ccc(Cl)cc3Cl)N3CCN(C(C)=O)CC3)c(O)n2n1 (centres undefined) | 0 | 15 | 0 | 2
COc1cccc(/C=C2\C(=O)ON=C2C)c1OCc1ccccc1Cl | -17 | 74* | 0 | 0
COc1ccc(OC)c(/C=C(\C#N)C(=O)Nc2cc([N+](=O)[O-])ccc2F)c1 | -10 | -13 | 0 | 0
SMILES | TEAD-YAP block | MITF primary | FBW7 act | GPR151 activ
COc1ccc(NC(=O)NC(=O)c2c(Cl)ccc(Cl)c2OC)cc1 | 38* | -1 | 0 | -2
c1cn(-c2ccc(Nc3nc(NCCN4CCOCC4)c4ncn(C5CCCCC5)c4n3)cc2)cn1 | 47* | 8 | 0 | 0
CCN1CCC(N(Cc2ccc(F)cc2)C(=O)Nc2ccccc2C)CC1 | 0 | 8 | 1 | -2
COCCCn1c(=O)[nH]c2ncc(-c3cnc(OC)nc3)nc21 | -3 | 15 | 2.2* | -1
Cc1ccc(C)c(S(=O)(=O)Nc2ccc(I)cc2)c1 | 47* | 5 | 0 | 0
COc1cc(/C=N\NC(=O)c2ccncc2)cc(Br)c1O | 5 | 20 | 0 | 1
C/C=C/C(=O)Nc1ccc(-c2ccc(NC(=O)/C=C/C)c(OC)c2)cc1OC | 61* | 8 | 1 | 0
COc1ccccc1C1=NOC(C(=O)NCc2cccs2)C1 (centres undefined) | 41* | -4 | 0 | 0
COc1ccc(-c2nc(CSCC(=O)NCC(OC)OC)c(C)o2)cc1 | 6 | 18 | 0 | 1
c1ccc(CN2CCC(N3CCN(Cc4ccccn4)CC3)CC2)cc1 | 4 | 40 | 1 | -2
CC(C)N(CCNc1nc(-c2ccc(N3CCOCC3)nc2)nc2c1ncn2-c1ccsc1)C(C)C | 43* | 6 | 0 | 0
COc1ccccc1N1CCN(c2ncc(C(=O)Nc3cc(OC)c(OC)c(OC)c3)c3ccccc23)CC1 | 56* | 8 | 0 | -1

Assay outcomes from PubChem.
